This passage reports outcome results from PubChem BioAssay (EPA / NIEHS).

Results filed as inconclusive are left out. Calls of active or inactive are those of the source. Rule for the calls: active = hit-call score of the fitted dose curve at least 0.9, where 1 is the maximum; inconclusive = response in the unintended direction; inactive = score below 0.9.

Test [1] deals with human Protein Tyrosine Phosphatase Receptor Type M (PTPRM), PTPRM (gene 5797) (UniProt P28827). Put plainly: NVS_ENZ_hPTPRM: NovaScreen (NVS) Enzymatic Assay for human Protein Tyrosine Phosphatase Receptor Type M (PTPRM) (AID 2283215). The procedure: NVS_ENZ_hPTPRM is a biochemical, single-readout assay that uses extracted gene-proteins in a cell-free assay. Measurements were taken 1.33 hours after chemical dosing in a 384-well plate.NVS_ENZ_hPTPRM is one of one assay component(s) measured or calculated from the NVS_ENZ_hPTPRM assay. It is designed to make measurements of enzyme activity, a form of enzyme reporter, as detected with fluorescence intensity signals by Fluorescence and electrophoretic mobility shift technology.Data from the assay component NVS_ENZ_hPTPRM was analyzed into 1 assay endpoint. This assay endpoint, NVS_ENZ_hPTPRM, was analyzed in the positive analysis fitting direction relative to DMSO as the negative control and baseline of activity. Using a type of enzyme reporter, loss-of-signal activity can be used to understand changes in the enzymatic activity as they relate to the gene PTPRM. Furthermore, this assay endpoint can be referred to as a primary readout, because this assay has produced multiple assay endpoints where this one serves a enzymatic activity function. To generalize the intended target to other relatable targets, this assay endpoint is annotated to the phosphatase intended target family, where the subfamily is receptor tyrosine phosphatase. […]

Test [2] deals with human Tropomyosin Receptor Kinase A (TRKA), NTRK1 (gene 4914) (UniProt P04629). Put plainly: NVS_ENZ_hTrkA: NovaScreen (NVS) Enzymatic Assay for human Tropomyosin Receptor Kinase A (TRKA) (AID 2283224). Summed up:
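Recombinant human TrkA activity read after 1 h by fluorescence with electrophoretic mobility shift separating substrate and product. Primary screen in duplicate at 25 uM; actives were rerun in concentration-response up to 50 uM. Loss of signal versus DMSO.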

human Tropomyosin Receptor Kinase A (TRKA), NTRK1 (gene 4914), sequence (P04629 whole entry, looked up): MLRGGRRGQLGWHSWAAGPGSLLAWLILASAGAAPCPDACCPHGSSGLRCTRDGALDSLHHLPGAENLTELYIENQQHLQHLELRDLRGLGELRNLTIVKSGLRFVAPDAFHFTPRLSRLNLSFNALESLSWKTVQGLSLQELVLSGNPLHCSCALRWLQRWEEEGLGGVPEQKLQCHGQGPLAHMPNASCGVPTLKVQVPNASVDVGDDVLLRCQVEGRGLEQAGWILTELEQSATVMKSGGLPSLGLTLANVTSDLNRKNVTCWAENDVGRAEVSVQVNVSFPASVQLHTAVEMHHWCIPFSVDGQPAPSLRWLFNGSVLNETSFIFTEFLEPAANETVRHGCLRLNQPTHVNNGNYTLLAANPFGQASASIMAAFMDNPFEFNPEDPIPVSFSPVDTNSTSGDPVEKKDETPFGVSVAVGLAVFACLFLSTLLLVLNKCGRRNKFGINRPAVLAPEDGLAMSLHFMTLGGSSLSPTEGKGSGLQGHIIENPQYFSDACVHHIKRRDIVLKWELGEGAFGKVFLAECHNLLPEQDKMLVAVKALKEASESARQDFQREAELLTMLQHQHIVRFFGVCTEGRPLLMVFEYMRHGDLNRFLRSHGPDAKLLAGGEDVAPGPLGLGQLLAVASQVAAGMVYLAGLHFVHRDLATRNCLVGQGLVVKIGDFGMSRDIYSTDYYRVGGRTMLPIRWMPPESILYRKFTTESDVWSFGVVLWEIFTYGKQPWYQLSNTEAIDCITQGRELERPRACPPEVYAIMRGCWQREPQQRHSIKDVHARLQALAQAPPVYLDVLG
human Protein Tyrosine Phosphatase Receptor Type M (PTPRM), PTPRM (gene 5797), sequence (P28827 whole entry, looked up): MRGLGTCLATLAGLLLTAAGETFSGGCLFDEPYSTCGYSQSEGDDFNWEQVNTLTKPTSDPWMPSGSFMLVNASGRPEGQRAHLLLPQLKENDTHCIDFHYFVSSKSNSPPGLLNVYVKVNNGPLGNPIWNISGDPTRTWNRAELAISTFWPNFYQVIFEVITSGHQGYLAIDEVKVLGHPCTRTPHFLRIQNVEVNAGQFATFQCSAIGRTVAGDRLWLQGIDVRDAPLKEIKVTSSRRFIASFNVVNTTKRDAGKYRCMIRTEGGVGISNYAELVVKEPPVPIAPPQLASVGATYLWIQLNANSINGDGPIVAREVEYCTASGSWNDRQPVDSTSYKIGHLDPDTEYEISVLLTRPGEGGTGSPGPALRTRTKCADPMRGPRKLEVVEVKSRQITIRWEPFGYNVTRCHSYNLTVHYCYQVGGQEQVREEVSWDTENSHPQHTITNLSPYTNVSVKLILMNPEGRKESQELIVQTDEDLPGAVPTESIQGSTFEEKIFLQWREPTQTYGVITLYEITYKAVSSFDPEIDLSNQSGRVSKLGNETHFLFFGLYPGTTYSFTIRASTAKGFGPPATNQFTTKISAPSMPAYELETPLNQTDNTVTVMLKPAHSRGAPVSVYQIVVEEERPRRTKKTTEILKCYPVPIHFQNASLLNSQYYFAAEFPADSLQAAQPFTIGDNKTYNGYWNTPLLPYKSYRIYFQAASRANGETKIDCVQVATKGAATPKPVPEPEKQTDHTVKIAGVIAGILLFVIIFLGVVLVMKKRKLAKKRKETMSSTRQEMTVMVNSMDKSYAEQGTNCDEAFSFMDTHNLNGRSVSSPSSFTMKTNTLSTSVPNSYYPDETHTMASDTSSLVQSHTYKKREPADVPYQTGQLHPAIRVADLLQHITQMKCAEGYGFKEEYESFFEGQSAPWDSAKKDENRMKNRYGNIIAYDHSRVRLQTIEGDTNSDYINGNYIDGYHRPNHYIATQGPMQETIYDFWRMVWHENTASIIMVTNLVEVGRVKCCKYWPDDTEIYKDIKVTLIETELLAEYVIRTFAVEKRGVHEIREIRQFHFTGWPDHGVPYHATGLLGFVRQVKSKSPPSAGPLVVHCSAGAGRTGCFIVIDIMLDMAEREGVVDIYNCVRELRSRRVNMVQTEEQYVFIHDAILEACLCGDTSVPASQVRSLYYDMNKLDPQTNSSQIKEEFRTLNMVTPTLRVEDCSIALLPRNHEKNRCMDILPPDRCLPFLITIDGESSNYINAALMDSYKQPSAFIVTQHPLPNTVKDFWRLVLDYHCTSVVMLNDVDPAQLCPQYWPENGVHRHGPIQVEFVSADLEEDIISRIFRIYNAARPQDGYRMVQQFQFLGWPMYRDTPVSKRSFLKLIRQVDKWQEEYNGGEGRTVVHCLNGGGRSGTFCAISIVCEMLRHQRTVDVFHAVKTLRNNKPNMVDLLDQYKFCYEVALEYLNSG

In the case of `O=C(OCCCCCOC(=O)c1ccccc1)c1ccccc1`, the result in test [1] was inactive.

`CC1=C(/C=C/C(C)=C/C=C/C(C)=C/CO)C(C)(C)CCC1`: the compound was called inactive in test [2].

Consider `FC(F)(F)C(F)(F)C(F)(F)C(F)(F)C(F)(F)C(F)(F)CCI`, for which the compound was classed as inactive in test [2].
